Eya2 inh: blocks the phosphatase activity of human Eya2. O00167. recombinant Eya2, OMFP fluorescence dephosphorylation (OMFP is methylfluorescein phosphate). Potency, µM (series often up to 76.9 µM), inactives show top-dose activity, negative = inhibition, usual class: inhibitors. actives 0.006% (n = 330,000). AID 488837; further: potency means the concentration at half of the fitted maximal effect
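Eya2 (0.2 uM) preincubated 10 min at ambient with compound, then OMFP substrate added at 50 uM; 10 min reaction in 50 mM HEPES pH 7.5, 50 mM NaCl, 5 uM MgCl2, 0.05% BSA, 1 mM DTT. Fluorescence read at Ex 485/Em 525 nm.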
Six1-Eya2 inh: inhibitors of human Six1/Eya2 interaction; Q15475+O00167; AlphaScreen GST-Six1/His-Eya2 binding, biochemical; hits give low values; activity change, % (concentration not given with the values); actives 0.56% (n = 360,000); in the data active means activity change below about -65%; inconclusive means mostly about -30% to -63%
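AlphaScreen with GST-Six1 and His-Eya2 (5X mix: 250 nM and 500 nM), glutathione donor and nickel acceptor beads; buffer 50 mM Tris pH 8.0, 300 mM NaCl, 1 mM TCEP; 1 h at 37 C in the dark.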
CtBP-E1A inh: CtBP/E1A binding inhibition; AlphaScreen GST-E1A/His-CtBP binding, 1536-well; hits give low values; activity change, % (test concentration not listed); actives 0.49% (n = 340,000); AID 651724; in the data active means activity change below about -65%; inconclusive means mostly about -30% to -63%
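Homogeneous bead-based format: GST-tagged E1A captured on glutathione donor beads, His-tagged CtBP on nickel acceptor beads; compounds precede bead addition by 2 h at 37 °C.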
uPA generation: inhibitors of cell surface uPA generation. cell surface uPA generation assay, qHTS. Potency, µM (titrated, usually from 38.3 µM), for the others: at the highest dose activity change, negative = inhibition, usual class: inhibitors. actives 0.31% (n = 330,000); active means well fitted inhibition curve with a large enough effect; inconclusive means small, poorly fitted or top-dose-only effect; inactive means no such curve, though single readings can be large or run the other way; tested in mouse RAW 264.7 cells; further: potency means the concentration at half of the fitted maximal effect; nearly all actives have a fitted effect of over 55% in size
USP2a block: inhibitors of human ubiquitin-specific protease USP2a. AID 463254. USP2 core, Ub-CHOP2 coupled fluorogenic reporter, 485/531. Potency, µM (titrated, usually from 38.3 µM), without a hit: top-dose activity change, negative = inhibition, actives largely listed as inhibitors. O75604. actives 0.01% (n = 330,000);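 further: potency means the concentration at half of the fitted maximal effect; plate controls were DMSO wells for no effect and full inhibition by NEM control for full effect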
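Deubiquitinase activity read as fluorescence (485/531 nm) after Ub-CHOP2 cleavage activates the enterokinase reporter on its substrate; USP2 core 10nM, Ub-CHOP2 and substrate 25nM each, 30min compound preincubation then 60min RT; data normalized to NEM, curves fitted.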
L3MBTL1 block: inhibitors of human L3MBTL1; AlphaScreen L3MBTL1–H3K9me1 peptide binding; Potency, µM (highest dose often 57.1 µM), for the others: top-dose activity, negative = inhibition, usual class: inhibitors; Q9Y468; actives 0.66% (n = 230,000); AID 485360; further: potency means the concentration at half of the fitted maximal effect; nearly all actives have a fitted effect of over 60% in size
Target sequence (Q9Y468 whole entry, looked up): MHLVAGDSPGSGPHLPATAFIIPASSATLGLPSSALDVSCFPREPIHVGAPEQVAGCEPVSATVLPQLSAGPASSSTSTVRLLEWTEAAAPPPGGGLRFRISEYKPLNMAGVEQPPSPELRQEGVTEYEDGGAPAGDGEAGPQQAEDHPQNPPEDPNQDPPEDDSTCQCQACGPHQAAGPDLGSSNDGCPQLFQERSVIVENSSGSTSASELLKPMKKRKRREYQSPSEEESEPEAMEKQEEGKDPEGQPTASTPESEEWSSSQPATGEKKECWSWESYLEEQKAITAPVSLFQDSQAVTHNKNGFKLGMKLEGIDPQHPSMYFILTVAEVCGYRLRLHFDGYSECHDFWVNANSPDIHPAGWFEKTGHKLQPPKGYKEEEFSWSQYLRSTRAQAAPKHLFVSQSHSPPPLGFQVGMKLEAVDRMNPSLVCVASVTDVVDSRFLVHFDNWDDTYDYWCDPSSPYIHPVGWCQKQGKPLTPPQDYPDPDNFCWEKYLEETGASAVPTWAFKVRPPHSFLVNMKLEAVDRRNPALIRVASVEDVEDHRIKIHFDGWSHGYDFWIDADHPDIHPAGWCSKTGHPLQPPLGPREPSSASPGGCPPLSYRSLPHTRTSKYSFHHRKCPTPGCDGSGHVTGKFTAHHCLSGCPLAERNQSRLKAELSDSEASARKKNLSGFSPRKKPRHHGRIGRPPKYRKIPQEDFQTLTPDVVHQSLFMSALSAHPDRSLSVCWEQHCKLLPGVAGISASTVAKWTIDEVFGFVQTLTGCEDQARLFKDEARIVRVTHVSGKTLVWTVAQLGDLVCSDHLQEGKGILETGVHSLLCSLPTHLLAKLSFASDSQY
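L3MBTL1 (50 nM) pre-complexed 30 min with biotinylated H3(1-15)K9me1 peptide (75 nM), then compounds added for 30 min at room temperature; AlphaScreen streptavidin donor/nickel chelate acceptor beads (10 ug/mL final) read after 30 min dark incubation.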
Active calls of the source: *; ? = inconclusive; / = not tested or not shown. A selection: hits, their analogues and other compounds. The true share with any hit is near 1.2%. Unless noted, the call rests on the fitted dose curve; in most records, active means well fitted curve in the direction sought with a large enough effect; inconclusive means small, poorly fitted or top-dose-only effect, or another doubt; inactive means no such curve, though single readings can be large; an effect the other way counts as inactive or inconclusive. Unless noted, on the % scale 0 is the no-effect control and ±100 the full control effect.

SMILES | Eya2 inh | Six1-Eya2 inh | CtBP-E1A inh | uPA generation | USP2a block | L3MBTL1 block
CCN1/C(=C/c2ccc3cc(C)ccc3[n+]2CC)Sc2cc(C)ccc21 | 51% | -18 | 0 | 1µM* | 3% | -5%
CC(C)(C)OC(=O)NCCC(=O)N/N=C/c1cccc2cccnc12 | -1% | ? | -79* | -8% | 0% | ?
COc1ccc(OCc2cc(C(=O)N(C)Cc3cc(C4CC4)n[nH]3)no2)c(Cl)c1 | -13% | -8 | / | -23% | -4% | /
COc1ccc(Nc2ccc(S(=O)(=O)N3CCCCCC3)cc2[N+](=O)[O-])cc1 | -8% | ? | -66* | -5% | 4% | ?
CC1CCCCN1C(=O)CN1C(=O)CSc2ccc(S(=O)(=O)N3CCOCC3)cc21 (centres undefined) | 6% | 2 | 0 | -1% | 0% | /
CC(=O)Nc1ccc(-c2cn3cc(C)ccc3n2)cc1 | 0% | 7 | 18 | 4.5µM* | 0% | 3%
CC(C)N=C(NC#N)SCc1ccccc1F | 0% | 4 | 8 | / | 0% | /
Cc1ccc(C(=O)NC(=S)c2c(C)cc3ccccn23)cc1 | / | -76* | -22 | / | / | /
CC(C)c1ccc(C2c3[nH]c4ccccc4c3C[C@H]3C(=O)N(c4ccccc4C(=O)N4CCC[C@H]4C(=O)O)C(=O)N23)cc1 (some centres undefined) | -18% | -4 | -5 | 6% | -14% | /
O=C(O)c1ccc(C2CCCCC2)cn1 | -21% | -90* | -85* | -1% | 1% | 18µM*
Oc1ccc2c(c1)C1CCCC1(N1CCOCC1)O2 (centres undefined) | 7% | 7 | 6 | 1% | 0% | 32µM*
O=c1cc(-c2ccc(O)cc2)oc2cc(O)c(C3OC(CO)C(O)C(O)C3O)c(O)c12 (centres undefined) | -1% | -14 | -9 | 1% | 6% | 16µM*
CNS(=O)(=O)c1cn(CC(=O)NCc2ccccc2OC)cc1S(=O)(=O)NC | 11% | 11 | 7 | -1% | -5% | /
O=C(Nc1ccc2c(c1)OCO2)NC1(C(F)(F)F)Oc2ccccc2O1 | -10% | -10 | 0 | -11% | ? | /
CN(C)c1cc(-c2ccccc2)nc(N)n1 | 0% | -9 | 3 | 10µM* | 3% | /
O=C(NCc1ccc(Cl)nc1)c1csc(COCCO)n1 | / | -1 | 6 | / | / | /
O=C(NCc1ccccc1)c1sc(=S)n2c1[nH]c(=O)c1ccccc12 | -1% | -8 | -5 | 2% | 2% | 0%
O=C(CSc1n[nH]c(-c2ccccn2)n1)Nc1ccccc1 | -2% | -95* | -101* | -14% | 4% | /
CCOC(=O)COc1cccc2c(=O)n(CC(=O)NCc3ccccc3)ccc12 | 9% | 5 | / | 0.2µM* | 8% | /
ClC(Cl)(c1nnnn1-c1ccccc1)c1nnnn1-c1ccccc1 | 2% | 12 | 13 | -10% | 1% | 9%
O=C(CSc1nccc(=O)[nH]1)c1ccccc1Br | 17% | -70* | -68* | / | 0% | /
CC(/C=N/n1c(-c2cccnc2)n[nH]c1=S)=C\c1ccco1 | ? | -14 | -14 | 14% | 0% | ?
O=C(O)C1Nc2c(O)cccc2C2C=CCC12 (centres undefined) | 2% | 0 | -82* | 0% | ? | 1µM*
O=C(N/N=C/c1c(O)n(Cc2ccco2)c(=O)[nH]c1=O)c1ccccc1 | -25% | -86* | -85* | -13% | 0% | /
COc1ccc(C2CC(=O)C(C3NCCc4ccccc43)=C(O)C2n2cncn2)cc1 (centres undefined) | -25% | 1 | 2 | 3% | -2% | -10%
SMILES | Eya2 inh | Six1-Eya2 inh | CtBP-E1A inh | uPA generation | USP2a block | L3MBTL1 block
O=C(C[n+]1ccccc1)N/N=C/c1cc(Br)ccc1O | 11% | -88* | 0 | -4% | 1% | /
Cn1c(-c2ccccc2)c(/C=N/NC(=O)c2ccc(O)cc2)c2ccccc21 | 9% | -12 | / | 3.5µM* | 0% | -18%
CCOc1cc(/C=C(\C#N)c2[nH]nc(N)c2C#N)ccc1O | -3% | -67* | -81* | -7% | 0% | /
CC(=O)NC(c1ccc(N(C)C)cc1)c1cc(Cl)c2cccnc2c1O (centres undefined) | / | -81* | ? | / | / | /
CC(C)c1nc(CN2CCCCC2)cc(=O)[nH]1 | -3% | -3 | -1 | 6% | -1% | -4%
CC(=O)c1ccc(NC(=O)c2cccc(N3C(=O)c4ccccc4C3=O)c2)cc1 | 5% | 7 | -5 | 16% | 0% | /
O=C(COc1ccc(F)cc1)N/N=C/c1cccc2cccnc12 | / | ? | -86* | ? | / | /
CN1CCN(C(=O)C(=O)c2cn(CC(=O)N3CCCCCC3)c3ccccc23)CC1 | / | 8 | 0 | / | / | /
NC1=NN=C(N2N=C(c3ccccc3)CC2(O)C(F)(F)F)n2ncnc2C1 (centres undefined) | 5% | ? | -70* | 2% | 1% | 10%
COc1ccc(/C=C/c2c(-c3ccc(OC)cc3)oc3ccccc23)cc1 | 9% | 24 | 34 | 14% | -3% | 2%
CCNc1ccc(Br)cc(C(=O)/C=C/c2ccc(Cl)cc2)c1=O | 6% | -11 | 2 | -7% | 1% | -18%
C/C(=N\NC(=O)c1c[nH]c2ccccc12)c1ccc(C)o1 | 20% | -79* | -86* | -6% | 2% | /
CCn1ccnc1CNCc1cn(-c2cc(C)ccc2C)nc1-c1ccccc1 | -13% | -82* | / | 5% | -5% | ?
Cn1nccc1C(=O)N/N=C/c1c(O)ccc2ccccc12 | ? | -87* | -83* | ? | 2% | /
CC1(C)Cc2nc3sc4c(SCC(=O)O)ncnc4c3cc2CO1 | 7% | -4 | -2 | 2.2µM* | -2% | 2%
Cc1nnsc1C(=O)Nc1ccc(S(=O)(=O)N2CCCCC2C)cc1 (centres undefined) | -1% | -1 | 0 | -2% | 0% | /
Cc1cc(C)c(S(=O)(=O)N2CCOC2CNC(=O)C(=O)NCCCn2ccnc2)c(C)c1 (centres undefined) | -8% | -70* | ? | 0% | 0% | /
COc1ccc(-n2c(NNC(C)=O)nc3sc4c(c3c2=O)CCCC4)cc1 | 7% | 1 | / | 7.9µM* | 0% | 4%
CC(C)c1ccc(CNc2ccc(N3CCOCC3)cc2)cc1 | -11% | -72* | -67* | -6% | 1% | ?
CCCCN1C(=O)C(CC(=O)NCCCN(C)C)CC(C(=O)N(C)C)=C1C (centres undefined) | / | -1 | 2 | / | / | /
O=C(Nc1ccccc1C(=O)N1CCCCCC1)c1cccc([N+](=O)[O-])c1 | -4% | 4 | -4 | 4% | -5% | /
Cc1ccc(SCC(=O)Nc2cccc(C)c2)cc1 | -2% | 15 | 0 | 5% | 5% | 33%
CN(C)Cc1cc(O)c(CN(C)C)cc1O | 27% | ? | / | 4% | 13% | 3.2µM*
